{"source": "ChEMBL document CHEMBL3988442", "about": "“University of Dundee, Small-Polar-MMV Screening Library” (2021)", "design_in_all_cases": "scale not given: direction of the effect not stated beside the values", "key": {"[1]": {"target": "AMP-activated protein kinase, AMPK (Homo sapiens) (UniProt P54646+O43741+P54619+Q9UGJ0+Q9Y478+Q13131+Q9UGI9)", "experiment": "AMP-dependent Kinase enzyme assay. An in vitro enzyme assay that detects ADP turnover that is directly proportional to AMPK activity. This uses naive AMPK that is activated during the assay with MK-8722", "type": "functional", "details": "30 µM"}, "[2]": {"target": "Protein translocase subunit SecA (Escherichia coli (strain K12)) (UniProt P10408)", "sequence (P10408 whole entry)": "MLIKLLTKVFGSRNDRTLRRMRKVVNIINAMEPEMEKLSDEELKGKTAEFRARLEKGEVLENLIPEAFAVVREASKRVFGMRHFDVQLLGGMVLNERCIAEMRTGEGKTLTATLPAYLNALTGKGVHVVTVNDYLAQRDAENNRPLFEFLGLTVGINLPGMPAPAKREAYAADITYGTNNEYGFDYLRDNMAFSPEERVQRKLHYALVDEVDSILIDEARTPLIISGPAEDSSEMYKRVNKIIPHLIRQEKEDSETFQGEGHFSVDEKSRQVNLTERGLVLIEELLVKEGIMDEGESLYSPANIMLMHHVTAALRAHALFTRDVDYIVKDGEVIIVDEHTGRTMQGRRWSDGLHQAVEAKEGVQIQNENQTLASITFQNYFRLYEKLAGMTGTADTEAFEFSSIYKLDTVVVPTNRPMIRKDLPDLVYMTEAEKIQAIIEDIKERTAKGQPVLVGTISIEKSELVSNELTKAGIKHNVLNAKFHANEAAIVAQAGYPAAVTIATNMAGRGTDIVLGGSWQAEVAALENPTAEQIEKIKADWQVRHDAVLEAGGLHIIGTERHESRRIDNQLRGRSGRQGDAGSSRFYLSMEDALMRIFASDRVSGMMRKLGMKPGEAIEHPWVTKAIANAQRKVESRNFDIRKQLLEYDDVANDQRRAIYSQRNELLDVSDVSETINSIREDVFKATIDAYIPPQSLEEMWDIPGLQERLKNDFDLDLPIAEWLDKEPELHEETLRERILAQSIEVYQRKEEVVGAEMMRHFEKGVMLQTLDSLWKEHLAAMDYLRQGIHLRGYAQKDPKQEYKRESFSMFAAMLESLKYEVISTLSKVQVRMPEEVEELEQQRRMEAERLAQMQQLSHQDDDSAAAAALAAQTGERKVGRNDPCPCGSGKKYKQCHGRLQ", "experiment": "Assay to Identify E. coli SecA ATPase Inhibitors", "type": "functional", "details": "30 µM"}, "[3]": {"target": "T1, Ubiquitin-activating enzyme e1, putative (Leishmania donovani (strain BPK282A1)) (UniProt E9BSI1)", "T1 sequence (whole entry)": "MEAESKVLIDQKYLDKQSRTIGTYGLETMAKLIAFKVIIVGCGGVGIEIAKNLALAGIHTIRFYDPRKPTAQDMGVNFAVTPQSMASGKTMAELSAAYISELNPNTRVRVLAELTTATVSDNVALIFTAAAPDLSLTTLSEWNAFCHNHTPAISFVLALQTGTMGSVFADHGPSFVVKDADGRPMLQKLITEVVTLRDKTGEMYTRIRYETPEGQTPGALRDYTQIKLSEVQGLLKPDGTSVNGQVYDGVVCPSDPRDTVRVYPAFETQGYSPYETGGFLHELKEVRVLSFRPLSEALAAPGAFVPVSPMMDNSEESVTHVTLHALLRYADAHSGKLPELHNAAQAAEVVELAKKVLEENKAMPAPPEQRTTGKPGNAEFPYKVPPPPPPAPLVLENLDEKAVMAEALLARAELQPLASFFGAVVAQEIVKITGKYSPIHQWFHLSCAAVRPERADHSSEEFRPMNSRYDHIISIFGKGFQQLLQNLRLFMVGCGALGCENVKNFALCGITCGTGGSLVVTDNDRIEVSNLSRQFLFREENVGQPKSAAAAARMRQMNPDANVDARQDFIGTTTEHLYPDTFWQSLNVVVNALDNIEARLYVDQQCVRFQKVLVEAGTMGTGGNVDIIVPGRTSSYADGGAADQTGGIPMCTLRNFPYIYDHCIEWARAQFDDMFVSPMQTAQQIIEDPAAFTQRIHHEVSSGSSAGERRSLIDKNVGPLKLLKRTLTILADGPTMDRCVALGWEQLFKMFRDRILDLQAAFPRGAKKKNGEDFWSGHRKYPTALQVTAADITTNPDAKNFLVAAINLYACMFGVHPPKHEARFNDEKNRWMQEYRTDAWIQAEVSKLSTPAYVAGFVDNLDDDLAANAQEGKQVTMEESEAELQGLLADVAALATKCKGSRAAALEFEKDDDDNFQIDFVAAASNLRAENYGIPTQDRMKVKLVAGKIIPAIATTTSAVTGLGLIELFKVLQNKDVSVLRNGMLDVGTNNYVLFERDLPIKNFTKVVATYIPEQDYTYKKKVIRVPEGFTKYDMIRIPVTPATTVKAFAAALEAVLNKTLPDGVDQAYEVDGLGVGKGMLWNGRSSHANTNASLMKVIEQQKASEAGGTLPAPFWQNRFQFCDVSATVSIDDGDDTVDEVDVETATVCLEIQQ", "experiment": "Leishmania donovani Ubiquitin Activating Enzyme (LdE1)", "type": "functional", "details": "30 µM"}, "[4]": {"target": "Sialic acid-binding Ig-like lectin 9 (Homo sapiens) (UniProt Q9Y336)", "sequence (Q9Y336 whole entry)": "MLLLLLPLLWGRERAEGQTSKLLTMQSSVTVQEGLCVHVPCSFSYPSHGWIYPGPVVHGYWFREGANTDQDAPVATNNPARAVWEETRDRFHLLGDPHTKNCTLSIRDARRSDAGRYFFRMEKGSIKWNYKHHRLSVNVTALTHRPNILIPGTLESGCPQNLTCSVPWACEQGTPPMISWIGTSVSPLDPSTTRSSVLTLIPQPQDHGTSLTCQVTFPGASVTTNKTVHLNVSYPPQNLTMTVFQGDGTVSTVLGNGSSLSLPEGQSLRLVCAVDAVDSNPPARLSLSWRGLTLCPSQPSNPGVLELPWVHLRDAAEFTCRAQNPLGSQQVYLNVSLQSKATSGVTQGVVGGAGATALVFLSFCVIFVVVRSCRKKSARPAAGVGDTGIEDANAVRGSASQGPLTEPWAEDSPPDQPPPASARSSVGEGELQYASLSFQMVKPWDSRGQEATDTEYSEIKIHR", "experiment": "Hs-Siglec9 ALPHAscreen SOP 20170721", "details": "10 µM"}, "Trypanosoma cruzi": {"tested_on": "Trypanosoma cruzi", "experiment": "Trypanosoma cruzi phosphomannomutase and mannose-1-phosphate guanylyltransferase assay", "type": "functional", "details": "10 µM"}, "[5]": {"target": "T2, Arginase-2, mitochondrial (Homo sapiens) (UniProt P78540)", "T2 sequence (whole entry)": "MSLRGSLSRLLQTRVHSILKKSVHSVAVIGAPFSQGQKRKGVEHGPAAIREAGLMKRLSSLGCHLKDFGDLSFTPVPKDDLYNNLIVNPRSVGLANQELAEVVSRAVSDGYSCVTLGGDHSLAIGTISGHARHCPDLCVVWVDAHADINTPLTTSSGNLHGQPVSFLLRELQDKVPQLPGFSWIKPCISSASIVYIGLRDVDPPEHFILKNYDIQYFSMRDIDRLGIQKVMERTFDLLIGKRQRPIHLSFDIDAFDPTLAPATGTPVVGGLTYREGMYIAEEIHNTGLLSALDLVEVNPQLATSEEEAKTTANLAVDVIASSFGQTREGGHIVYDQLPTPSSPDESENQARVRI", "experiment": "in vitro enzyme assay to detect the production of urea directly proportional to the activity of Arginase II; further: in the data most compounds retested in dose-response had high values", "type": "functional", "details": "33.3 µM"}, "[6]": {"target": "T3, Proteasome subunit beta (Trypanosoma cruzi) (UniProt O96673)", "T3 sequence (whole entry)": "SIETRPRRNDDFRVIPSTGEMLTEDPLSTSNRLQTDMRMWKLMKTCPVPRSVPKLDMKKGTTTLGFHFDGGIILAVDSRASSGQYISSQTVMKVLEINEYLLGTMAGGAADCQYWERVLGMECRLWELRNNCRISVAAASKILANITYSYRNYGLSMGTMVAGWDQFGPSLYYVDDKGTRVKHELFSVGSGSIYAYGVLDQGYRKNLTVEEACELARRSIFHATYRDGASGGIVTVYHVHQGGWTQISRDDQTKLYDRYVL", "experiment": "Trypanosoma cruzi proteasome chymotrypsin-like activity (TcProtChymo) assay; further: in the data most compounds retested in dose-response had high values.", "type": "functional", "details": "9.37 µM"}, "Homo sapiens": {"species_on_record": "Homo sapiens", "experiment": "To identify inhibition of the IFN signalling (Jak-Stat) pathway via expression of an eGFP reporter gene under the control of an IFN-stimulated response element (ISRE) containing MxA promoter.", "type": "functional", "details": "30 µM"}, "[7]": {"target": "T4, Tyrosyl-tRNA synthetase, putative (Trypanosoma cruzi (strain CL Brener)) (UniProt Q4DSP6)", "T4 sequence (whole entry)": "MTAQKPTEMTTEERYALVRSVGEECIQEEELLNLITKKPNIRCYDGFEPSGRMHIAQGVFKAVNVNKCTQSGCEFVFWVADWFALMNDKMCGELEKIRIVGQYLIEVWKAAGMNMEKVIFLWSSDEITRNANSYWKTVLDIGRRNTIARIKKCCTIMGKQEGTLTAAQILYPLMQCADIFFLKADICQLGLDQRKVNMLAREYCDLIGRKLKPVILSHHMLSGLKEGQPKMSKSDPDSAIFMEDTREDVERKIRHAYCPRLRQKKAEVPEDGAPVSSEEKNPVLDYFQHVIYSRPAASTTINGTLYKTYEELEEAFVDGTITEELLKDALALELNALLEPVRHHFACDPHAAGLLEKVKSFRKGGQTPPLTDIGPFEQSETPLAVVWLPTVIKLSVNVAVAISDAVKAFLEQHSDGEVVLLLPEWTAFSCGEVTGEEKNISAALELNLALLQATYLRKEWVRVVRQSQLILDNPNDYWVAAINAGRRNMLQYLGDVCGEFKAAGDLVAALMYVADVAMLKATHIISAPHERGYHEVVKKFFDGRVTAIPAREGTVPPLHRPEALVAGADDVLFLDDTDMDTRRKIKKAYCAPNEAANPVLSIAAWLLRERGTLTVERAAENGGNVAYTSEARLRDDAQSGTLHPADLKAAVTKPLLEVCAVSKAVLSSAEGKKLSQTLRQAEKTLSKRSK", "experiment": "Trypanosoma cruzi tyrosyl tRNA synthetase (TcYRS) _High Tyrosine SOP; further: in the data most compounds retested in dose-response had high values", "type": "functional", "details": "30 µM"}, "[8]": {"target": "T4, Tyrosyl-tRNA synthetase, putative (Trypanosoma cruzi (strain CL Brener))", "experiment": "Trypanosoma cruzi tyrosyl tRNA synthetase (TcYRS) SOP", "type": "functional", "details": "30 µM"}, "[9]": {"target": "Chromo domain-containing protein 1 (Saccharomyces cerevisiae (strain ATCC 204508 / S288c) (Baker's yeast)) (UniProt P32657)", "sequence (P32657 whole entry, the tested form may be a part)": "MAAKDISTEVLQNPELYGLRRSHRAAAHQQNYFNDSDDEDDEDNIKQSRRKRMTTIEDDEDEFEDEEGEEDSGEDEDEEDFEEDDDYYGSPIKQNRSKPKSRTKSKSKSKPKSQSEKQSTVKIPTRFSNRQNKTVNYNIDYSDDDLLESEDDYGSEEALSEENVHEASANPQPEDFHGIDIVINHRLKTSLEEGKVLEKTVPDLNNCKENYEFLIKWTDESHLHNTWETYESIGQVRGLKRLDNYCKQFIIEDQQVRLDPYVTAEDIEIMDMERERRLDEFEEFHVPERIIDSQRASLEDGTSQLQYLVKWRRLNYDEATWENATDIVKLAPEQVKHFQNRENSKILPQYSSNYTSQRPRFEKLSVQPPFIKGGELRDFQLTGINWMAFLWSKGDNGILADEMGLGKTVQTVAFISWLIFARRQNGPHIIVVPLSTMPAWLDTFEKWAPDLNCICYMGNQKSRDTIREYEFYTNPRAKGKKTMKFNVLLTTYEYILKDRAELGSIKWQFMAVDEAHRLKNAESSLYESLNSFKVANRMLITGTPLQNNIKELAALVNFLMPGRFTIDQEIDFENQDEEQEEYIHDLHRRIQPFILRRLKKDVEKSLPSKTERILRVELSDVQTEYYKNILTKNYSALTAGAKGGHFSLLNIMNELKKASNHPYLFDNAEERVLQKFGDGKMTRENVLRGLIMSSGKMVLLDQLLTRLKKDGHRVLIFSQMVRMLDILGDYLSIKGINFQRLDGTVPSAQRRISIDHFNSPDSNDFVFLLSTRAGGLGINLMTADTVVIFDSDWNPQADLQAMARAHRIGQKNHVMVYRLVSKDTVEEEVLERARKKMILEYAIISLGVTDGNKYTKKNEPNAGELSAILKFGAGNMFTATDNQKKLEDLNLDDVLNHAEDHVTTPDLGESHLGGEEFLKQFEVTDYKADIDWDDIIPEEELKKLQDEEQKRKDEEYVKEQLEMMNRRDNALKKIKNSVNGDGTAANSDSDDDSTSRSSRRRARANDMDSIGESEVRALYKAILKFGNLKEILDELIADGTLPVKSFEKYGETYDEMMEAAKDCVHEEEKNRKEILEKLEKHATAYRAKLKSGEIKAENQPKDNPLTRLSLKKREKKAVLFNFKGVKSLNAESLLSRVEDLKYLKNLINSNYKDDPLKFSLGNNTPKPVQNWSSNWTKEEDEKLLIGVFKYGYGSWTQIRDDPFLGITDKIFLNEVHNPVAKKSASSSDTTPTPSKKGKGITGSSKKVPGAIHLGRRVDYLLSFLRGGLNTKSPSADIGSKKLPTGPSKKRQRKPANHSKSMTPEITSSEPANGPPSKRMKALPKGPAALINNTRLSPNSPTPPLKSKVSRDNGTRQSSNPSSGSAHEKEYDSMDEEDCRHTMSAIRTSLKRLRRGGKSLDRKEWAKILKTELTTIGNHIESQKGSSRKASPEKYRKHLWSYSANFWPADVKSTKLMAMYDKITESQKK", "experiment": "ScCHD-1 Enzyme Inhibition Assay; further: in the data most compounds retested in dose-response had high values", "type": "functional", "details": "30 µM"}}, "note": "For some assays here: Measured potencies and affinities stand elsewhere."}
{"smiles": "Cc1ccc(N2CCCC(N(C)c3nn4cc(C)nc4s3)C2)nn1", "note": "(stereo unspecified)", "values": [{"measurement": "Percent Effect", "setting": "[1]", "value": 33, "unit": "%"}]}
{"smiles": "CC(C)c1nc(C2CCCN2Cc2ccn(C)c(=O)c2)no1", "note": "(stereo unspecified)", "values": [{"measurement": "Percent Effect", "setting": "[2]", "value": -2.26, "unit": "%"}, {"measurement": "Percent Effect", "setting": "[3]", "value": 15.4, "unit": "%"}, {"measurement": "Percent Effect", "setting": "[4]", "value": 1.98, "unit": "%"}, {"measurement": "Percent Effect", "setting": "Trypanosoma cruzi", "value": -0.845, "unit": "%"}, {"measurement": "Percent Effect", "setting": "[5]", "value": 7.79, "unit": "%"}, {"measurement": "Percent Effect", "setting": "[6]", "value": 20.1, "unit": "%"}, {"measurement": "Percent Effect", "setting": "Homo sapiens", "value": 17.1, "unit": "%"}, {"measurement": "Percent Effect", "setting": "[7]", "value": 6.22, "unit": "%"}, {"measurement": "Percent Effect", "setting": "[8]", "value": 18.1, "unit": "%"}, {"measurement": "Percent Effect", "setting": "[9]", "value": -2.67, "unit": "%"}]}
{"smiles": "CC[C@H](C)Nc1nccc(-c2cnc3sc(C)c(C)n3c2=O)n1", "values": [{"measurement": "Percent Effect", "setting": "[2]", "value": -6.51, "unit": "%"}, {"measurement": "Percent Effect", "setting": "[3]", "value": 0, "unit": "%"}, {"measurement": "Percent Effect", "setting": "[4]", "value": 0.241, "unit": "%"}, {"measurement": "Percent Effect", "setting": "Trypanosoma cruzi", "value": -3.61, "unit": "%"}, {"measurement": "Percent Effect", "setting": "[5]", "value": -3.55, "unit": "%"}, {"measurement": "Percent Effect", "setting": "[6]", "value": 12.6, "unit": "%"}, {"measurement": "Percent Effect", "setting": "Homo sapiens", "value": 15.3, "unit": "%"}, {"measurement": "Percent Effect", "setting": "[7]", "value": -3.68, "unit": "%"}, {"measurement": "Percent Effect", "setting": "[8]", "value": -10.3, "unit": "%"}, {"measurement": "Percent Effect", "setting": "[9]", "value": -9.65, "unit": "%"}]}
{"smiles": "CC(C)c1cc(NC(=O)CN2CCC(N3CCCCC3)CC2)on1", "values": [{"measurement": "Percent Effect", "setting": "[2]", "value": -2.28, "unit": "%"}, {"measurement": "Percent Effect", "setting": "[3]", "value": 20.8, "unit": "%"}, {"measurement": "Percent Effect", "setting": "[4]", "value": 11.8, "unit": "%"}, {"measurement": "Percent Effect", "setting": "Trypanosoma cruzi", "value": 6.53, "unit": "%"}, {"measurement": "Percent Effect", "setting": "[5]", "value": -1.43, "unit": "%"}, {"measurement": "Percent Effect", "setting": "[6]", "value": 9.3, "unit": "%"}, {"measurement": "Percent Effect", "setting": "Homo sapiens", "value": -6.15, "unit": "%"}, {"measurement": "Percent Effect", "setting": "[7]", "value": 11.8, "unit": "%"}, {"measurement": "Percent Effect", "setting": "[8]", "value": 32.9, "unit": "%"}, {"measurement": "Percent Effect", "setting": "[9]", "value": -5.62, "unit": "%"}]}
{"smiles": "Cc1ccoc1-c1nnc(CN2CCCC(Cn3cncn3)C2)o1", "note": "(stereo unspecified)", "values": [{"measurement": "Percent Effect", "setting": "[2]", "value": -4.32, "unit": "%"}, {"measurement": "Percent Effect", "setting": "[3]", "value": 0, "unit": "%"}, {"measurement": "Percent Effect", "setting": "[4]", "value": 3.64, "unit": "%"}, {"measurement": "Percent Effect", "setting": "Trypanosoma cruzi", "value": 2.54, "unit": "%"}, {"measurement": "Percent Effect", "setting": "[5]", "value": 7.38, "unit": "%"}, {"measurement": "Percent Effect", "setting": "[6]", "value": -8.45, "unit": "%"}, {"measurement": "Percent Effect", "setting": "Homo sapiens", "value": 14.1, "unit": "%"}, {"measurement": "Percent Effect", "setting": "[7]", "value": 3.35, "unit": "%"}, {"measurement": "Percent Effect", "setting": "[8]", "value": 1.21, "unit": "%"}, {"measurement": "Percent Effect", "setting": "[9]", "value": -1.2, "unit": "%"}]}
